# High-throughput results: PubChem, The Scripps Research Institute Molecular Screening Center
# GPR151 activ = activators of human GPR151; Q8TDV0; PathHunter beta-arrestin GPR151 cells, luminescence; activation, % at 11.2 µM; 1% of 650,000 active; in the data active = activation above about 4.9%;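 note: 0% = median of compound wells and 100% = cells with positive control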
# Target sequence (Q8TDV0 whole entry, looked up): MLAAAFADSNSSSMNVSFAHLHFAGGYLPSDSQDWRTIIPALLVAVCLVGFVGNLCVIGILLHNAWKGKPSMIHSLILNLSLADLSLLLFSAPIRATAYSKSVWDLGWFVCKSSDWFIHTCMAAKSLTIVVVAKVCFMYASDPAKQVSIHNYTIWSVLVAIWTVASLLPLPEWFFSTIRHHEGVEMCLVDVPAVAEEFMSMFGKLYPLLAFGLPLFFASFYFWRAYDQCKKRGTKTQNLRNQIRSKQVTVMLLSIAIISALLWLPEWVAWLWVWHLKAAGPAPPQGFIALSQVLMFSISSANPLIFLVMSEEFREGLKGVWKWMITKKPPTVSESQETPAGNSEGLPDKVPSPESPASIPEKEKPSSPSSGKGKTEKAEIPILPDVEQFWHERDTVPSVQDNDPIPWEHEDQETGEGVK
# FBW7 activator = activators of human E3 ligase FBW7. 0.13% of 650,000 active. AID 1259310. normalized activity (activation), % at 26.1 µM. Q969H0. AlphaScreen FBW7–phospho-cyclin E peptide binding, activator screen; in the data active = normalized activity above about 1.9%;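 note: purified mutant Fbw7 with reduced substrate affinity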
# TEAD-YAP inh = TEAD-YAP interaction inhibition; 1.4% of 640,000 active; HEK-TIYL cells, TEAD-Gal4/YAP UAS-luciferase luminescence; inhibition, % at 9.12 µM; AID 1259422; in the data active = inhibition above about 32%;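 note: 0% = median of test compound wells and 100% = reference inhibitor wells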
# MITF primary = inhibitors of human MITF; 0.91% of 650,000 active; O75030; inhibition, % at 2.6 µM; AlphaScreen MITF homodimerization, bead proximity signal; AID 1259374; in the data active = inhibition above about 50%;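 note: 0% = vehicle wells with protein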
# MITF confirm = human MITF inhibition, confirmation. 16% of 4,700 active. inhibition, % at 2.6 µM. AlphaScreen MITF homodimerization, biotin/His-MITF beads. shares compounds with MITF primary;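 active = inhibition above a cutoff derived from the DMSO control wells, cut at about 28% in these data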;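 note: 0% = MITF dimer wells with DMSO only; inhibitors lower the bead chemiluminescence by keeping MITF from dimerizing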
# AlphaScreen DR = counter-screen: compounds optically interfering with AlphaScreen; IC50, µM; shares compounds with MITF primary; AID 1259373; 6% of 480 active; AlphaScreen optical interference counterscreen, cell-free; call rule not given here
# AlphaScreen intf2 = optically interferes with AlphaScreen signal | shares compounds with MITF primary | LysRS AlphaScreen counterscreen, signal interference, triplicate | inhibition, % at 2.6 µM | 7.6% of 4,700 active | AID 1259376;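 active = inhibition above a cutoff derived from the DMSO control wells, cut at about 30% in these data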
# * marks the source's active call; other numbers are inactive results; . = no result given. Hits are enriched below; roughly 3.5% of the tested compounds scored in any of these assays.
SMILES,GPR151 activ,FBW7 activator,TEAD-YAP inh,MITF primary,MITF confirm,AlphaScreen intf2,others
CC(=O)N/C(=C\c1c[nH]c2ccccc12)C(=O)O,-1,0,-2,-30,.,.,
COc1ccc(OC)c(CN2CCN(Cc3ccc(F)cc3)CC2)c1,0,0,2,83*,37*,16,AlphaScreen DR=>6.1
C=CCOc1ccccc1CN(C)CCc1ccccn1,0,0,9,65*,-12,-7,
CCOC(=O)c1ccc(N2C(=O)C(=O)/C(=C(/O)c3ccc(OC)cc3)C2c2ccc(C)cc2)cc1 (centres undefined),-1,0,3,-4,.,.,
O=C(Nc1ccc(Br)cc1)Nc1cccc(Cl)c1,0,1,-30,57*,1,6,
COc1ccc(-c2nnc3n2N=C(c2cccc([N+](=O)[O-])c2)CS3)cc1,5,0,6,-20,.,.,
CCCCNCCOCCOc1ccc(C)c(C)c1,1,0,1,61*,0,4,
CCC(C)N1CCN(C(=O)c2cc(OC)c(OC)c(OC)c2)CC1 (centres undefined),-1,0,-4,51*,-9,0,
COc1cc(CN2CCN(Cc3ccco3)CC2)cc(OC)c1O,0,0,5,76*,3,9,
c1ccc(-c2ccccc2OCCN2CCNCC2)cc1,0,0,-5,66*,21,10,
O=C(CSc1nnc2c(n1)[nH]c1ccccc12)Nc1ccc(Br)cc1,-1,0,2,-3,.,.,
COc1cccc(C(=O)N2CCN(Cc3ccccc3C(F)(F)F)CC2)c1,1,0,-9,71*,12,11,
CN(C(=S)NC(=O)C1(C)CC1(Cl)Cl)c1ccccc1 (centres undefined),-1,0,-3,51*,-1,18,
COc1ccccc1N1C(=O)NC2CC1(C)Oc1ccc(Br)cc12 (centres undefined),0,0,4,2,.,.,
Cc1cc(F)ccc1S(=O)(=O)Nc1cc2c3c(c1)CCN3C(=O)CC2,0,0,-15,8,.,.,
CC(=O)Nc1ccc(N2C(=O)c3ccccc3C2(O)Cc2ccccc2)cc1 (centres undefined),0,0,-2,55*,33*,16,AlphaScreen DR=>6.5
CCOC(=O)C(C)N1C(=O)S/C(=C/c2cc(C)n(-c3ccccn3)c2C)C1=O (centres undefined),-1,0,-21,5,.,.,
CCn1c2ccccc2c2cc(CN3CCN(C(=O)c4cccnc4)CC3)ccc21,0,0,-4,58*,3,3,
COc1ccc(CN2CCN(S(C)(=O)=O)CC2)cc1Br,0,0,10,70*,5,16,
O=C(COc1ccccc1)Nc1c2c(nn1-c1ccccc1)CS(=O)C2 (centres undefined),-1,0,-6,-8,.,.,
COc1ccccc1CNCC(=O)c1ccc(OC)c(OC)c1,0,0,2,68*,-6,0,
CC(=O)C1=C(C)Nc2ncnn2C1c1ccc(OCc2ccccc2)cc1 (centres undefined),2,0,-5,-9,.,.,
O=C(CN1CCC(NC(=O)Nc2ccc(F)cc2)CC1)Nc1ccccc1[N+](=O)[O-],0,0,5,15,.,.,
COc1ccc(C2C(C(=O)OCCc3ccccc3)=C(C)NC3=C2C(=O)CC(c2ccccc2)C3)cc1 (centres undefined),1,2,0,7,.,.,
COc1cc2c(C(=O)O)c(C)n(-c3ccccc3)c2c2ccccc12,2,0,14,-2,.,.,
SMILES,GPR151 activ,FBW7 activator,TEAD-YAP inh,MITF primary,MITF confirm,AlphaScreen intf2,others
CCCCOc1ccc(-c2nc(C=Nc3ccc(Br)cc3Br)c(O)o2)cc1,1,0,6,-1,.,.,
O=C(CNCc1ccc(F)cc1)Nc1ccc(C(=O)N2CCCCC2)cc1,-1,0,6,69*,9,17,
O=C(O)C(NS(=O)(=O)c1ccc([N+](=O)[O-])cc1)c1ccccc1 (centres undefined),2,0,4,16,.,.,
COc1cccc(C(=O)COC(=O)CCCC(=O)Nc2ccc([N+](=O)[O-])cc2)c1,2,0,8,62*,11,14,
CCCCC[C@H](O)/C=C/[C@H]1C(=O)C[C@H](O)[C@@H]1C/C=C\CCCCC(=O)NCCCCCNC(=O)CCCC[C@@H]1SC[C@@H]2NC(=O)N[C@@H]21,-1,.,.,124*,123*,101*,
CCc1ccc(CN2CCN(Cc3ccc(OC)c(OCc4ccccc4)c3)CC2)cc1,-1,0,-1,74*,3,1,
CCNC(=O)N1c2ccc(OCC)cc2C(C)=CC1(C)C,4,0,-2,10,.,.,
COc1ccc(CN2CCCC(C(=O)N3CCCCCC3)C2)cc1 (centres undefined),0,0,7,73*,-7,-7,
C=COCCCNc1ncnc2sc(-c3ccccc3)cc12,-1,0,6,61*,7,8,
CCOC(=O)c1sc(N)c(C#N)c1CSc1nnc(-c2ccco2)o1,0,0,-12,6,.,.,
Cc1c(Cl)c([N+](=O)[O-])cc([N+](=O)[O-])c1N1CCCC1,1,0,4,28,.,.,
COc1cc(OC)cc(C(=O)N2CCN(Cc3cccnc3)CC2)c1,-2,0,24,66*,8,18,
NC(=O)c1c(NC(=O)c2ccccc2Cl)sc2c1CCCC2,0,0,-24,-4,.,.,
O=S(=O)(c1ccc(F)cc1)N1CCN(Cc2c(F)cccc2F)CC1,0,0,9,77*,16,-3,
Cc1cc(C)c(S(=O)(=O)N2CCCOC2CNC(=O)C(=O)NCC(C)C)c(C)c1 (centres undefined),1,0,-8,-4,.,.,
CC(COc1ccc2ccccc2c1)Nc1cc(Cl)ncn1 (centres undefined),-1,0,2,17,.,.,
NC(=O)c1ccccc1Nc1nc(Nc2ccc(N3CCOCC3)c(Cl)c2)ncc1Cl,1,0,22,-10,.,.,
O=C(CN1C(=O)NC2(CCCCCC2)C1=O)NC(=O)NCc1ccco1,-1,0,-4,70*,71*,12,AlphaScreen DR=>7.2
CC(=O)n1cc(/C=c2/sc3nc4c(C)c(C)ccc4n3c2=O)c(-c2ccccc2)n1,-1,0,8,4,.,.,
NS(=O)(=O)c1ccc(CCNS(=O)(=O)c2ccc(Cl)cc2)cc1,0,0,3,18,.,.,
O=C(CN1CCCC1)NC(c1ccccc1)c1ccccc1,-1,0,-1,59*,8,13,
O=C(Nc1ccccc1Cl)c1ccc([N+](=O)[O-])cc1Cl,1,0,0,9,.,.,
CC(NC(=O)c1ccc(-c2nc3ccccc3s2)s1)c1ccc(S(N)(=O)=O)cc1 (centres undefined),-2,0,-25,-5,.,.,
COc1cccc(NC(=O)CSc2nc3cc4c(cc3cc2C#N)OCCO4)c1,0,0,45*,-3,.,.,
